# Laboratory results taken from PubChem BioAssay (Tox21).
# Results filed as inconclusive are left out. A call without a number means that no potency is given here. Activity calls are given as the source filed them. The call rests on the fitted dose curve; in most records, active means well fitted cell-killing curve with a large enough effect in the repeat runs; inconclusive means weak or mixed curves, or effect the other way; inactive means no such curve, though single readings can be large or run the other way.
# Test: qHTS assay to identify small molecule antagonists of the thyroid receptor (TR) signaling pathway - cell viability counter screen (AID 743064); further: nearly all actives have a fitted effect of over 50% in size
# Settings: GH3.TRE-Luc viability, CellTiter-Fluor, 24 h; series mostly up to 70.3 µM
# Description: National Center for Advancing Translational Sciences [NCATS]
# NIH Chemical Genomics Center [NCGC]
# U.S. Environmental Protection Agency [EPA]
# National Institutes of Environmental Health Sciences [NIEHS]
# National Toxicology Program [NTP]
# U.S. Food and Drug Administration [FDA]
# Thyroid receptor (TR), a nuclear hormone receptor, plays an important role in development, proliferation, differentiation, metabolism, brain function, and cardiovascular system. […] To profile the Tox21 10K compound library in TR signaling, a cell-based GH3-TRE-Luc assay (GH3.TRE-Luc cell line, developed by the laboratory of Dr. Albertinka J. Murk, Wageningen University) was used to measure the inhibition of TR. GH3 (rat pituitary tumor) cells stably expressing a TR activity sensor consisting of two TR response elements and a luciferase reporter gene. The cytotoxicity of the Tox21 compound library against the GH3.TRE-Luc cell line was tested in parallel by measuring the cell viability using CellTiter-Fluor assay (Promega, Madison, WI) in the same wells.
# Tox21 Assay Protocol Summary:
# GH3.TRE-Luc cells were dispensed at 1500 cells/4 uL/well into 1536-well white solid bottom plates using a Multidrop Combi dispenser (Thermo Fisher Scientific Inc., Waltham, MA). After the assay plates were incubated at 37 C for 4 hours, 23 nL of library compound or DMSO controls was transferred to the assay plates by a pintool station (Kalypsys, San Diego, CA), followed by addition of 1 ul of T3 (1 nM, final concentration in the wells) to stimulate TR transactivation. The assay plates were incubated at 37 C for 23.5 h, and then 1 uL of CellTiter-Fluor reagent (Promega, Madision, WI) of measuring cytotoxicity was added to each well using a Bioraptr Flying Reagent Dispenser (FRD) workstation (Beckman Coulter, Indianapolis, IN, USA). The plates were incubated at 37C and 5% CO2 for additional 30 min, and fluorescence intensity was measured by a ViewLux plate reader (PerkinElmer, Shelton, CT).
Compound,Potency,"activity change, negative = cytotoxic"
BrCC1CO1 (stereo not given),inactive,
CCOP(=S)(OCC)Oc1ccc(Cl)cc1Cl,inactive,
[P]#[In],inactive,
c1ccc2c(c1)CCNC2,inactive,
CCCN1CCC[C@@H]2Cc3nc(N)ncc3C[C@H]21,inactive,
CC(C)[N+](C)(CCC(C(N)=O)(c1ccccc1)c1ccccc1)C(C)C,inactive,
OCC(Cl)CCl (stereo not given),inactive,
CCC(=O)c1ccc(Cl)cc1,inactive,
Cn1c(CCCC(=O)O)nc2cc(N(CCCl)CCCl)ccc21,inactive,
COc1cc(CC(C)N)cc(OC)c1OC (stereo not given),inactive,
ClCC1CO1 (stereo not given),inactive,
O=C(O)c1c(Cl)ccc2cc(Cl)cnc12,inactive,
COc1cccc(C=O)c1,inactive,
C/C=C/CC#N,inactive,
O=c1[nH]c2ccccc2o1,inactive,
C=CC1(C)OC(=O)N(c2cc(Cl)cc(Cl)c2)C1=O (stereo not given),inactive,
CC[C@H](N)c1ccccc1,inactive,
CN(CCO)CCO,inactive,
Nc1c(Cl)c(F)nc(OCC(=O)O)c1Cl,inactive,
O=C1CC(=O)NC(=O)N1,inactive,

Compound,Potency,"activity change, negative = cytotoxic"
Cc1ccc(-c2nc3ccc(C)cn3c2CC(=O)N(C)C)cc1,inactive,
C=C1C[C@@H]2[C@H](CC[C@]3(C)C(=O)CC[C@@H]23)[C@@]2(C)C=CC(=O)C=C12,inactive,
S=C=S,inactive,
CCOc1cc(OP(=S)(OC)OC)nc(CC)n1,inactive,
N[C@@H]1C[C@H]1c1ccccc1,inactive,
OP(O)c1ccccc1,inactive,
CC1NCCOC1c1ccccc1 (stereo not given),inactive,
C#CCOC(=O)/C=C(C)/C=C/CC(C)CCCC(C)C (stereo not given),inactive,
COc1ccc(C=O)cc1O,inactive,
CCCOc1nn(C(=O)NS(=O)(=O)c2ccccc2C(=O)OC)c(=O)n1C,inactive,
CC(O)CCl (stereo not given),inactive,
Clc1cc2c(cc1Cl)Oc1cc(Cl)c(Cl)cc1O2,,5.73% [at 0.341 µM] (inactive)
CC[C@@H](CO)NC(=O)[C@@H]1C=C2c3cccc4[nH]cc(c34)C[C@H]2N(C)C1,inactive,
CC(=O)OCC1=C(C(=O)O)N2C(=O)[C@@H](N)[C@H]2SC1,inactive,
CC[C@@H](CO)NC(=O)[C@@H]1C=C2c3cccc4c3c(cn4C)C[C@H]2N(C)C1,inactive,
CC1N=C(N)OC1c1ccccc1 (stereo not given),inactive,
CCOC(=O)CCl,inactive,
CS(=O)(=O)Cl,inactive,
CC(Cl)(Cl)Cl,inactive,
C=CC(=O)OCCN(C)C,inactive,
